From PubChem
A selection: hits, their analogues and other compounds. The true share with any hit is near 3.6%.
HTT-AS act: HTT-AS promoter activation; AID 1508624; 48,000 tested, 0.24% active; HEK293 HTT-AS promoter firefly luciferase reporter, 24 h; response scale: percent change from vehicle, -100% = no light; Potency, µM (series often up to 57.5 µM), inactives show at the highest dose activity change, positive = activation, hits mostly activators; note: nearly all actives have a fitted effect of over 55% in size
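HEK293 cells carrying firefly luciferase reporters were seeded at 2,500 per well in Opti-MEM and cultured for 24 h. They were then treated with compounds at up to 57.5 uM final for 24 h at 37 degrees C before Dual-Glo luminescence readout.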
S16 F2sN tox: S16 Schwann cell cytotoxicity; S16 Pmp22-F2sN Schwann cells viability, CellTiter-Glo, 24 h; 43,000 tested, 0.48% active; AID 1508642; Potency, µM (doses to about 57.5 µM), for inactives: at the highest dose activity change, negative = cytotoxicity, hits mostly cytotoxic; note: % is set by controls: 0 for no effect and ±100 for the full control effect; nearly all actives have a fitted effect of over 65% in size
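S16 Schwann cells carrying the Pmp22-F2sN reporter, seeded in 1536-well format, were exposed to library compounds for 24 h at 37C. Viability was read as CellTiter-Glo luminescence after 15 min at room temperature.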
PMP22 txn: modulators of PMP22 gene transcription in S16 Schwann cells; S16 Pmp22-F2sN Schwann cells (luciferase reporters placed in the Pmp22 gene), FLuc/NLuc coincidence luminescence, 24 h; Potency, µM (titrated, usually from 57.5 µM), for the others: at the highest dose activity change, negative = inhibition, hits mostly inhibitors; 43,000 tested, 2% active; active = clear falling dose curves in both reporters; inconclusive = both reporters move, but less clearly or upward; inactive = either reporter flat; the % is the NLuc reporter signal; note: % is set by controls: 0 for no effect and ±100 for the full control effect
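S16(c9) Schwann cells with FLuc/NLuc coincidence reporter in the Pmp22 3' UTR; compounds pin-transferred, 24 h at 37C. Dual-luciferase read: FLuc first, then NLuc after Stop&Glo, each 10 min at room temperature.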
mTORC1 inh: reduces mTORC1 signaling in Tsc2 and p53 null MEF cells; 44,000 tested, 0.78% active; Tsc2-/- p53-/- MEF, phospho-rpS6 immunofluorescence/PI, 24 h; AID 493208; Potency, µM (top dose mostly 38.3 µM), for inactives: at the top dose activity change, negative = inhibition, usual class: inhibitors;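 note: plate controls were DMSO for no effect and rapamycin for full effect; nearly all actives have a fitted effect of over 50% in size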
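Immunofluorescence of rpS6 phosphorylation in Tsc2-/-, p53-/- MEFs after 24 h compound exposure, normalized to propidium iodide signal. Activity is expressed as % positive cells, thresholded with 7.5 nM rapamycin.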
HTT prom inh: inhibits huntingtin promoter activity. AID 1508623. 48,000 tested, 0.93% active. HEK293 HTT promoter firefly luciferase reporter, 24 h. Potency, µM (top dose mostly 57.5 µM), for inactives: at the top dose activity change, negative = inhibition, hits mostly inhibitors; note: nearly all actives have a fitted effect of over 50% in size
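Quantitative HTS used concentration series of up to 57.5 uM final on HEK293 luciferase reporter cells, 24 h at 37 degrees C. Readout was Dual-Glo firefly luminescence.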
Active calls of the source: *; u = inconclusive; x = not tested or not shown; [ ] = dose if it differs, or a comment. Unless noted, calls come from the whole dose curve; as a rule, active = well fitted curve in the direction sought with a large enough effect; inconclusive = small, poorly fitted or top-dose-only effect, or another doubt; inactive = no such curve, though single readings can be large; an effect the other way counts as inactive or inconclusive. Potency is the fitted concentration of half-maximal effect.

SMILES	HTT-AS act	S16 F2sN tox	PMP22 txn	mTORC1 inh	HTT prom inh
CCCC1=Nc2cc(C(=O)NCc3ccccc3)ccc2Sc2ccccc21	-37%	u	12µM*	u	u
COc1nnc(-c2ccc(N3CCCCC3)c(NC(=O)c3ccccc3Cl)c2)c2ccccc12	-87%	u	u	-11%	11µM*
Cc1ccc(S(=O)(=O)C(CNS(=O)(=O)c2ccc(F)c(C)c2)c2cccs2)cc1 (stereo not drawn)	-31%	25µM*	u	-4%	u
NS(=O)(=O)c1cc(C(=O)NN2C[C@H]3[C@H]4CCC(C4)[C@H]3C2)ccc1Cl	3%	x	x	x	12%
CCc1ccc(C(=O)CC2(O)C(=O)N(Cc3ccc(C)cc3)c3ccccc32)cc1 (stereo not drawn)	-21%	-21%	u	12µM*	-25%
CCN1CCN(c2cc(C)c3cc(NC(=O)c4ccc(OC)c(OC)c4)ccc3n2)CC1	0%	20µM*	u	u	-12%
Cc1ccc(Cl)cc1Nc1nn2c(=O)c3ccc(C(=O)Nc4ccc(F)cc4)cc3nc2s1	0%	2%	15%	0%	-1%
CCc1ccc(NC(=O)c2ccc(F)c(S(=O)(=O)N3CCC(C)CC3)c2)cc1	-36%	0%	-18%	0%	4.5µM*
COc1ccc(CN2CCc3nc(N4CCN(c5ccc(F)cc5)CC4)ncc3C2)c(OC)c1OC	-57%	16µM*	13µM*	-2%	1.6µM*
Cc1ccc(NC(=O)c2nnn(Cc3cccc(C(F)(F)F)c3)c2N)c(C)c1	1%	u	6µM*	u	-27%
O=C(CSCc1ccc(F)cc1)N1CCN(c2ccccc2F)CC1	23%	-16%	u	2%	2%
Cc1cc(N2CCN(C)CC2)nc2ccc(NC(=O)Nc3ccc(Cl)cc3)cc12	4%	-26%	u	1%	23%
NC(=O)c1ncn([C@@H]2O[C@H](CO)[C@@H](O)[C@@H]2O)n1	-10%	x	x	x	2%
O=C(Nc1cccc(Cl)c1)c1c(NC(=O)C(F)(F)F)sc2c1CCCC2	-94%	u	13µM*	-9%	1.8µM*
COc1ccc2c(c1)-c1nc(NC(=O)c3ccc(Cl)cc3)sc1CC2	-23%	7%	u	-24%	-30%
O=C(CSc1c2c(nc3ccc(Cl)cc13)CCCC2)N1CCN(c2ccc(Cl)cc2)CC1	-14%	-2%	u	1%	2%
Cc1cc(N2CCN(C)CC2)nc2ccc(NC(=O)c3ccc(C(C)(C)C)cc3)cc12	-18%	u	u	5.8µM*	u
Cc1cc(C)cc(Nc2cc(C)nc3nncn23)c1	-4%	3%	-7%	1%	10%
Fc1ccc(-n2ncc3c(NCCC4=CCCCC4)ncnc32)cc1	10µM*	11%	-128%	9%	38%
C[C@H](NC(=O)c1sccc1OCc1ccc(Cl)cc1)c1ccccc1	-46%	x	x	x	u
Cc1ccccc1OCc1ccc(-c2nc(C#N)c(NCCCN(C)C)o2)o1	-10%	u	u	5.8µM*	-8%
COc1cc(NC(=O)c2ccc(-c3ccc(Cl)cc3)o2)cc(OC)c1	-6%	x	x	x	u
COc1ccccc1Nc1nn2c(=O)c3ccc(C(=O)NC(C)c4ccccc4)cc3nc2s1 (stereo not drawn)	-21%	6%	-15%	-6%	-15%
C[C@@H](Cc1cc2c(c(C(N)=O)c1)N(CCCO)CC2)NCCOc1ccccc1OCC(F)(F)F	-17%	x	x	x	-11%
Cc1cccc2c1-c1sc(C(=O)NCCc3ccc(Cl)cc3)cc1CO2	-23%	32µM*	u	u	u
SMILES	HTT-AS act	S16 F2sN tox	PMP22 txn	mTORC1 inh	HTT prom inh
COc1cc(NS(=O)(=O)c2ccc(-c3cc(C)no3)cc2)cc(OC)c1	-87%	u	3.4µM*	u	1.8µM*
CCc1ccc(OCC(=O)N(Cc2ccc(C)cc2)Cc2ccco2)cc1	-14%	8%	u	4.1µM*	-24%
CCOc1ccccc1N(CC)C(=O)c1cc2c(=O)[nH]c3ccc(C)cc3c2s1	-80%	3%	u	-12%	2.5µM*
Cn1cc(C=CC(=O)c2cccc(F)c2)cc1C=CC(=O)NO	17%	x	x	x	33%
CC[C@@]1(O)C[C@H](O[C@H]2C[C@H](N(C)C)[C@H](O[C@H]3C[C@H](O)[C@H](O[C@H]4CCC(=O)[C@H](C)O4)[C@H](C)O3)[C@H](C)O2)c2c(cc3c(c2O)C(=O)c2c(O)cccc2C3=O)[C@@H]1C(=O)OC	-25%	x	x	x	-2%
COc1ccc(NC(=O)c2ccc3c(=O)n4nc(Nc5cccc(Cl)c5C)sc4nc3c2)cc1	-1%	u	u	-6%	-1%
CN(CC(=O)N(Cc1ccc(C2CCCCC2)cc1)c1ccc(C(=O)O)c(O)c1)S(=O)(=O)c1c(F)c(F)c(F)c(F)c1F	20%	x	x	x	32%
CC(C)(C)OC(=O)Nc1ccc(-c2cc(C(=O)NCCCCCCC(=O)NO)no2)cc1	-35%	x	x	x	-11%
CCc1ccc(NC(=O)c2ccc(F)c(S(=O)(=O)N3CCC4(CC3)OCCO4)c2)cc1	-25%	-17%	u	-12%	16µM*
CCOc1ccc(NC(=O)c2sc3nc4c(cc3c2N)CCCCCC4)cc1	-29%	0%	u	21µM*	u
O=C(NCCn1cc(SCc2cccc(F)c2)c2ccccc21)c1cccc(C(F)(F)F)c1	-49%	0%	u	u	u
COc1ccc(C(=O)CC2(O)C(=O)N(Cc3ccccc3Cl)c3ccccc32)cc1 (stereo not drawn)	-30%	-24%	u	u	u
CCS(=O)(=O)c1ncc(Cl)c(C(=O)Nc2c(C(=O)Nc3cccc(C)c3)oc3ccccc23)n1	23%	2.2µM*	3.2µM*	u	6%
COC(=O)c1ccc(NC(C)=O)cc1OC	-5%	x	x	x	-2%
Cc1ccc(C2CC(=O)Nc3cc4c(cc32)OCCO4)cc1 (stereo not drawn)	-26%	-4%	-27%	-17%	u
CCOc1ccc(-c2nnc(SCC(=O)Oc3ccccc3)o2)cc1	-89%	9%	-10%	-2%	2.8µM*
COc1cc(C)c(Sc2cnc(NC(=O)c3ccc(CNC(C)C(C)(C)C)cc3)s2)cc1C(=O)N1CCN(C(C)=O)CC1 (stereo not drawn)	-9%	x	x	x	-23%
COc1cc(Cl)c(NS(=O)(=O)c2cc(-c3cc(C)no3)ccc2OC)c(OC)c1	-36%	0%	-24%	u	-25%
CCc1ccc(CNC(=O)C2CCN(c3nnc(-n4c(C)ccc4C)s3)CC2)cc1	-22%	13%	u	-4%	u
CCOc1ccccc1NC(=O)N(Cc1ccc(F)cc1)C1CCN(CC)CC1	-12%	11%	-10%	15µM*	-9%
